From PubChem BioAssay
Activity calls are given as the source filed them. Unless noted, no rule for the calls is given here.

How the values were obtained:
[1] = anti-His antibody binders, primary screen, artefact control for SMM control protein annotation, biochemical, small-molecule microarray, 635 nm fluorescence (AID 1128); details: anti-His Alexa647 antibody binding, higher = more signal;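 also: score merges feature fluorescence with signal-to-noise for each printed compound spot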
[2] = system: Human papillomavirus type 1a E7 protein (residues 1-88); assay: HPV1a E7 small-molecule binders, primary screen, biochemical, small-molecule microarray, residues 1-88, 635 nm (AID 1129); details: small-molecule microarray binding, fluorescence 635 nm; higher = more signal
[3] = target: Focal adhesion kinase 1 (Homo sapiens) (UniProt Q05397); assay: small-molecule microarray binders of FAK, primary screen, biochemical, 635/667 nm fluorescence, BSA, DTT (AID 1130); details: PTK2 binding, 635 nm fluorescence, higher = more signal;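 also: composite of spot emission at 667 nm and signal to noise over triplicate slides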
[4] = system: Fibrinogen (Alexa647-labelled); assay: fibrinogen binders on compound microarrays, profiling panel, artefact control for SMM control-protein annotation, biochemical, small-molecule microarray, 635/667 nm fluorescence (AID 1131); details: fibrinogen-A647 binding fluorescence, higher = more signal;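 also: z-score merges 667 nm fluorescence with per-spot signal-to-noise over triplicate slides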
[5] = target: Follistatin (Homo sapiens) (UniProt P19883); assay: follistatin binders on small-molecule microarrays, primary screen, biochemical, small-molecule microarray, 635/667 nm fluorescence (AID 1132); details: FST binding, 635 nm fluorescence, higher = more signal
[6] = target: Fibroblast growth factor 2 (Homo sapiens) (UniProt P09038); assay: FGF2 binders on small-molecule microarrays, primary screen, biochemical, small-molecule microarray, 635/667 nm fluorescence (AID 1133); details: small-molecule microarray binding, FGF2, fluorescence 635/667; higher = more signal
[7] = mitochondrial membrane potential change in A549 cells, profiling panel, cell-based, JC-1 fluorescence, basal, 24 h, 100 nL (AID 1138); details: higher = more signal;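 also: A549 lung adenocarcinoma cells under basal conditions with no added stimulus; test concentration not given here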
Lefty1 = Lefty1 binders on small-molecule microarrays, primary screen, biochemical, small-molecule microarray, 635/667 nm fluorescence (AID 1139); details: small-molecule microarray binding, fluorescence 635/667; higher = more signal
[8] = system: wheat germ agglutinin (Triticum aestivum), Alexa647-labelled; assay: wheat germ agglutinin binders on compound microarrays, profiling panel, artefact control for SMM control-protein annotation, biochemical, small-molecule microarray, 635/667 nm fluorescence (AID 1140); details: WGA-A647 binding, 635 nm fluorescence, higher = more signal;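 also: score merges 667 nm feature emission with signal to noise over triplicate slides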
[9] = target: Luciferin 4-monooxygenase (Photinus pyralis) (UniProt P08659); assay: firefly luciferase enzyme inhibitors, primary screen, biochemical, luminescence, purified enzyme, 2006 set (AID 1141); details: SteadyGlo luminescence, 30 min, higher = more signal, called active from +8 up or from −8 down;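 also: cell-free assay with purified firefly luciferase at 100 ng per well in PBS; test concentration not given here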
[10] = system: Wnt5a (protein binding on small-molecule microarray); assay: Wnt5a binders on small-molecule microarray, primary screen, biophysical, 635/667 nm fluorescence (AID 1142); details: 635 nm fluorescence, higher = more signal;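 also: fluorescence read at 667 nm with signal to noise per printed feature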
[11] = cell viability in Huh7 cells, primary screen, cytotoxicity control for HCV replication inhibitor project, CellTiter-Glo luminescence, basal, 48 h (AID 1143); details: Huh7 HCV replicon, higher = more signal, called active from +8 up or from −8 down;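 also: Huh7 hepatoma cells carrying a hepatitis C replication reporter with no stimulus; test concentration not given here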
[12] = P. aeruginosa biofilm formation inhibitors, primary screen, PAO1 strain, BacTiter-Glo luminescence, LB-PBS (AID 1144); details: 12 h, higher = more signal
[13] = CREB reporter modulators without forskolin, primary screen, cell-based, PC12, CRE-LacZ reporter, unstimulated (AID 1145); details: no forskolin, luminescence, 4.5 h, higher = more signal, called active from +8 up or from −8 down
[14] = CREB reporter modulators under forskolin, primary screen, cell-based, PC12, CRE-LacZ reporter, forskolin-stimulated (AID 1146); details: luminescence, 4.5 h, higher = more signal, called active from +8 up or from −8 down;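 also: PC12 cells with 6xCRE LacZ reporter stimulated by forskolin 10 µM; beta-galactosidase reporter signal reflecting CREB driven transcription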
[15] = target: Streptavidin (Streptomyces avidinii) (UniProt P22629); assay: streptavidin binders on small-molecule microarray, primary screen, artefact control for SMM compound annotation, biophysical, 635/667 nm fluorescence (AID 1147); details: streptavidin binding, higher = more signal;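 also: signal reflects streptavidin binding to arrayed compounds as a control protein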
[16] = small-molecule binders of probe aInhba, primary screen, biochemical, small-molecule microarray, 635/667 nm fluorescence (AID 1148); details: higher = more signal;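 also: score merges 667nm spot fluorescence with signal-to-noise for antibody binding to printed compounds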
Torsin-1A (Homo sapiens) [17] = target: Torsin-1A (Homo sapiens) (UniProt O14656); assay: torsin A binders from cell lysate, primary screen, small-molecule microarray, wild-type, 635/667 nm (AID 1149); details: COS7 hTOR1A-WT lysate, 635 nm fluorescence, higher = more signal
Torsin-1A (Homo sapiens) [18] = target: Torsin-1A (Homo sapiens) (UniProt O14656); assay: small-molecule binders of mutant TOR1A in lysate, primary screen, cell lysate, small-molecule microarray, COS7 lysate, 635/667 nm fluorescence (AID 1150); details: COS7 hTOR1A mutant lysate, 635 nm fluorescence, higher = more signal;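 also: score pools 667 nm emission and signal to noise measuring lysate protein binding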
[19] = system: Sonic hedgehog protein (Shh); assay: small-molecule binders of Shh protein, primary screen, biochemical, small-molecule microarray, 635/667 nm fluorescence (AID 1151); details: small-molecule microarray binding, 635 nm fluorescence; higher = more signal;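 also: Shh protein binding to compounds spotted on small-molecule microarray slides; score combines spot fluorescence intensity with signal-to-noise across triplicate slides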

Chain of Streptavidin (Streptomyces avidinii) (P22629 whole entry, looked up): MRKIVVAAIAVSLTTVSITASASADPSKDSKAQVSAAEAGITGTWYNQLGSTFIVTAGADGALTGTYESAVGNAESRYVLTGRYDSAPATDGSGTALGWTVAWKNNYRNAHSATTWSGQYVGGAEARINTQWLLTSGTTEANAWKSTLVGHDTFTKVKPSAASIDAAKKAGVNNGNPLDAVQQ
Chain of Focal adhesion kinase 1 (Homo sapiens) (Q05397 whole entry, looked up): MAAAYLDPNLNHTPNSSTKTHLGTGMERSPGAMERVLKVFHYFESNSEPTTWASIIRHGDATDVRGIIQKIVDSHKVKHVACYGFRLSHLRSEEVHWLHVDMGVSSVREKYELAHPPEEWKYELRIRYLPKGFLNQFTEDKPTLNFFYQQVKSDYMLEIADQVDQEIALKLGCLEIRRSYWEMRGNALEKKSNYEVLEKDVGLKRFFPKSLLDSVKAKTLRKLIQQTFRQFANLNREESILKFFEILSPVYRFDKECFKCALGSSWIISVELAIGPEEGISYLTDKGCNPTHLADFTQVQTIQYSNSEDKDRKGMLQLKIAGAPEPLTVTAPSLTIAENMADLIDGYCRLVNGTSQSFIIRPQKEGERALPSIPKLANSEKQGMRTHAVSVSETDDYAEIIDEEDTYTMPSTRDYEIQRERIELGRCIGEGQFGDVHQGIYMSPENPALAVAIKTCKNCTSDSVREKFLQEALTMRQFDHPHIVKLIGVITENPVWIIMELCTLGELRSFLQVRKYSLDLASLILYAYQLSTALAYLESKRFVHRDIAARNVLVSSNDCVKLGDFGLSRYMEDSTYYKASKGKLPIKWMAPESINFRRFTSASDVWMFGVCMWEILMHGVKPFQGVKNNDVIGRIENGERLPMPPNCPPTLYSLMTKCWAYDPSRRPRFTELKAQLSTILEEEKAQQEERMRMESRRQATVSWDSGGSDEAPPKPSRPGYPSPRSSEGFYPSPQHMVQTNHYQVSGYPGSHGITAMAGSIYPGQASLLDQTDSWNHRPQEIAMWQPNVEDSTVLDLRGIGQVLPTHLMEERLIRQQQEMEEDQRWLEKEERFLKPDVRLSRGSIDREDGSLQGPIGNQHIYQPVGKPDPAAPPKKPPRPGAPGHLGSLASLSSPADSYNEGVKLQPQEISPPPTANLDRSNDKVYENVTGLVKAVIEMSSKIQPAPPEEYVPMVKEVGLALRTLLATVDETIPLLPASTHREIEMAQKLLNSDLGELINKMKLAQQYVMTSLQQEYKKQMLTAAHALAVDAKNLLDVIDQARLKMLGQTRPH
Chain of Luciferin 4-monooxygenase (Photinus pyralis) (P08659 whole entry, looked up): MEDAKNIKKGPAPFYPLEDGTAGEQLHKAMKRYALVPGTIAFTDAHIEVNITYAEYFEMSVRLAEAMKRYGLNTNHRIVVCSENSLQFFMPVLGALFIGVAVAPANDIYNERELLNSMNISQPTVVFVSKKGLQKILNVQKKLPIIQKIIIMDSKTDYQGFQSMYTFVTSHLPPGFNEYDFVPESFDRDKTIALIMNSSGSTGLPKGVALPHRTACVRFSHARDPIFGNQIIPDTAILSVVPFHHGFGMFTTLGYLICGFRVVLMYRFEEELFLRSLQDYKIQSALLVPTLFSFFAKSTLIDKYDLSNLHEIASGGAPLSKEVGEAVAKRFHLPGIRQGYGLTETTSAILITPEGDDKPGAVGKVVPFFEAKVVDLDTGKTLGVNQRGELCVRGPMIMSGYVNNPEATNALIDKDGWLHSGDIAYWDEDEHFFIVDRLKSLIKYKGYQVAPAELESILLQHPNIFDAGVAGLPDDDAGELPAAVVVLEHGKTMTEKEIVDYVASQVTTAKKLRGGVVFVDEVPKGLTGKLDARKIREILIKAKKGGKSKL
Chain of Follistatin (Homo sapiens) (P19883 whole entry, looked up): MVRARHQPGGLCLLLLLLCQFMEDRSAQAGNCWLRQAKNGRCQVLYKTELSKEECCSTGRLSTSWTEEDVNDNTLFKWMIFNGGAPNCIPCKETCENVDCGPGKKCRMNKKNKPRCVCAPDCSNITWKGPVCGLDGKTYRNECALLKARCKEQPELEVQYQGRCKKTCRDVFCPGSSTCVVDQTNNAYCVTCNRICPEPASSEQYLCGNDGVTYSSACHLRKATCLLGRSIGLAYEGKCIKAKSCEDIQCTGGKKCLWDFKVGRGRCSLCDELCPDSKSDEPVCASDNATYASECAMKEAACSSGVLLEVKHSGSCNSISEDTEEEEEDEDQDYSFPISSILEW
Chain of Fibroblast growth factor 2 (Homo sapiens) (P09038 whole entry, looked up): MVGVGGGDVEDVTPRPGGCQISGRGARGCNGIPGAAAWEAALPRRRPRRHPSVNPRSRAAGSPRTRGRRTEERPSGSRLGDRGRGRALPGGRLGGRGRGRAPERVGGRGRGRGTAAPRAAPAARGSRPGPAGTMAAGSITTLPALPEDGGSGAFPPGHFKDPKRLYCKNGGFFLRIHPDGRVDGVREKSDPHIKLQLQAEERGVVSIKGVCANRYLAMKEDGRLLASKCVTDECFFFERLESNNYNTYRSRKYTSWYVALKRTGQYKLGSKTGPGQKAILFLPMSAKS
Chain of Torsin-1A (Homo sapiens) (O14656 whole entry, looked up): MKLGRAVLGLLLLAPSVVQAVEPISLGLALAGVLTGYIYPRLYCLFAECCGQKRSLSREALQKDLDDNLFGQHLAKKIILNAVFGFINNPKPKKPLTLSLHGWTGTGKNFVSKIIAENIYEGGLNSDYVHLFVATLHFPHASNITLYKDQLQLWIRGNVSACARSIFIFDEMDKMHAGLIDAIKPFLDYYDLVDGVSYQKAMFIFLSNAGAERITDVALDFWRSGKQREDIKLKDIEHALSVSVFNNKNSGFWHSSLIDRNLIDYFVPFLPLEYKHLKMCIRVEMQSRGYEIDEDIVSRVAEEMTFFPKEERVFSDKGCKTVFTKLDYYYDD

| Compound | composite z-score [1] | composite z-score [2] | composite z-score [3] | composite z-score [4] | composite z-score [5] | composite z-score [6] | z-score [7] | composite z-score (Lefty1) | composite z-score [8] | z-score [9] | composite z-score [10] | z-score [11] | z-score [12] | z-score [13] | z-score [14] | composite z-score [15] | composite z-score [16] | composite z-score (Torsin-1A (Homo sapiens) [17]) | composite z-score (Torsin-1A (Homo sapiens) [18]) | composite z-score [19] |
| --- | --- | --- | --- | --- | --- | --- | --- | --- | --- | --- | --- | --- | --- | --- | --- | --- | --- | --- | --- | --- |
| CC(C)[C@H]1NC(=O)[C@@]23C(=O)N[C@@H](Cc4ccccc4)C2[C@H](C)[C@@]2(C)O[C@H]2C3/C=C/CCC/C=C/CNC(=O)[C@H](Cc2ccccc2)NC1=O (stereo not given in full) | 0.123 | 0.369 | 0.205 | -0.684 | 0.283 | -0.0659 | -0.69 | 1.03 | -0.755 | -0.388 (inactive) | -0.178 | -1.23 (inactive) | 1.01 (inactive) | 1.4 (inactive) | -0.723 (inactive) | -0.77 | -0.152 | 0.343 | 0.671 | 2.03 |
| CCCCCCCCCCC(O)C1C=CC2C(=O)N(c3ccccc3)C(=O)C2N1Nc1ccccc1F (stereo not given) | 0.0112 | 0.399 | 0.674 | 0.415 | -0.348 | -0.591 | -0.127 | -0.833 | 0.472 | 0.422 (inactive) | -0.13 | 0.325 (inactive) | -0.425 (inactive) | -1.09 (inactive) | 0.476 (inactive) | 0.282 | 0.0074 | -0.35 | -0.524 | -0.992 |
| O=C(NCC(O)CO)[C@@]1(CCS(=O)(=O)c2ccccc2)COC(c2ccc(OCCCO)cc2)=N1 (stereo not given in full) | 2.29 | 1.17 | 0.204 | 0.904 | 1.36 | 1.28 | -0.583 | -0.682 | 0.41 | 0.405 (inactive) | 0.556 | -1.2 (inactive) | 0.063 (inactive) | 0.33 (inactive) | 0.0138 (inactive) | 0.985 | 0.228 | 1.13 | 1.91 | -0.504 |
| C=CCNC(=O)[C@H]1[C@@H]2C(=O)O[C@@H](c3ccccc3)[C@@H](c3ccccc3)N2[C@@H](c2ccc(O)cc2)[C@]12C(=O)N(C(=O)OCCOC)c1ccc(C#CCC(C(=O)OC)C(=O)OC)cc12 | 0.724 | 1.13 | 0.439 | 0.858 | 1.32 | 1.5 | -1.74 | 0.836 | 0.856 | 0.315 (inactive) | 0.027 | -2.96 (inactive) | 0.102 (inactive) | 0.0653 (inactive) | 0.141 (inactive) | 0.663 | -0.0221 | 0.757 | 0.283 | 1.75 |
| C=CCC(OC(C)=O)[C@@H]1[C@@H](N(Cc2cc3ccccc3o2)C(=O)c2ccc(-c3ccccc3)cc2)c2cc(OCCCO)ccc2N1C(=O)Cc1ccc(OC)cc1 (stereo not given in full) | -0.289 | -0.27 | -0.19 | 0.457 | 0.453 | 0.245 | 0.64 | 0.16 | 0.307 | -0.189 (inactive) | -0.138 | 0.0567 (inactive) | 0.263 (inactive) | 1.09 (inactive) | 0.289 (inactive) | -0.0182 | -0.0736 | -0.592 | -0.324 | 0.366 |
| CC(C)C[C@@H]1NC(=O)CNC(=O)[C@@]23C(=O)N[C@@H](Cc4ccccc4)C2[C@H](C)[C@@]2(C)O[C@H]2C3/C=C/C/C=C\CNC1=O (stereo not given in full) | 0.678 | 0.331 | -0.183 | 0.949 | 1.08 | 0.759 | 0.036 | 1.07 | -0.0197 | -0.14 (inactive) | 0.184 | 0.0431 (inactive) | -0.826 (inactive) | -0.417 (inactive) | 0.297 (inactive) | -0.0691 | -0.0494 | 1.09 | -0.134 | 1.5 |
| C=C[C@@H](C)[C@H](O)c1ccc(OCCO)cc1 | 0.0123 | -0.535 | -0.232 | -1.82 | -0.808 | -0.994 | 0.41 | -1.19 | -0.858 | -15.8 (active) | -0.872 | -0.104 (inactive) | -0.307 (inactive) | 0.166 (inactive) | -0.049 (inactive) | -1.83 | -0.263 | -3.14 | -1.86 | -0.509 |
| COC(=O)c1c2oc(c1C(=O)OC)C(=O)N1CCC[C@H]1Cn1nncc1CN(Cc1ccccc1)C(=O)N[C@H](CO)CC2 | 0.328 | -0.243 | 0.291 | 0.676 | 0.423 | 1.04 | 0.39 | 0.783 | 0.18 | -1.29 (inactive) | 0.533 | 0.246 (inactive) | -0.294 (inactive) | 0.251 (inactive) | -0.147 (inactive) | 0.0789 | -0.0448 | -0.14 | -0.0715 | 0.658 |
| COc1ccc([Si](C)(C)[C@@H]2[C@@H](CCn3cc([C@H](O)c4ccccc4)nn3)O[C@]3(C(=O)N(Cc4cccc(N5C(=O)c6cccc7cccc5c67)c4)c4ccccc43)[C@H]2C)cc1 | 0.195 | -0.34 | -0.426 | -0.759 | -0.0585 | -0.758 | 0.794 | 0.199 | -0.228 | 0.148 (inactive) | -0.537 | -3.34 (inactive) | 0.692 (inactive) | 0.0031 (inactive) | 0.471 (inactive) | -0.0465 | -0.0963 | -1.06 | -0.526 | 0.454 |
| CN1C(=O)C2C=CC(C(O)c3ccc(F)cc3)N(NC(=O)OC(C)(C)C)C2C1=O (stereo not given) | 0.322 | 0.878 | 0.22 | 0.81 | 0.344 | -0.475 | -0.946 | 0.0813 | 0.381 | -0.507 (inactive) | 0.155 | -0.134 (inactive) | 0.193 (inactive) | 0.436 (inactive) | 0.84 (inactive) | 1.43 | 0.0705 | 0.0284 | -0.0455 | -0.761 |
